Some test systems named below: DU-145 prostate; K-562 leukemia; MALME-3M melanoma; MDA-MB-231 breast; RXF 393 renal; SF-268 CNS; SF-295 CNS; SF-539 CNS; UACC-257 melanoma; M14 melanoma; HT29 colon; SNB-75 CNS; SNB-19 CNS; U251 CNS; PC-3 prostate; SK-MEL-5 melanoma; UACC-62 melanoma; LOX IMVI melanoma; SK-MEL-28 melanoma.
What all share (experiment): NCI-60 one-dose screen, 48 h (100 = growth as untreated, 0 = no growth, -100 = all killed)
Common to all, as to conditions: 10 µM unless noted

The panel holds about 83,000 compounds, 20% with a hit somewhere; the sample as a whole holds those more often.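 Interpretation: 100, growth as untreated; towards 0, rising growth inhibition; 0, no net growth; 0 to -100, cell death. Compounds scoring below 10 were considered active.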 Values without a mark were called inactive. Calls of active or inactive are those of the source.

`CCCCOC(=O)c1c(C)[nH]c(/C=C2\N=C(c3ccc[nH]3)C=C2OC)c1C`: the growth was 18.5% in the assay with DU-145 prostate; 9.48% (active) in the assay with K-562 leukemia; -56.5% (active) in the assay on MALME-3M melanoma; -49.7% (active) in the assay on MDA-MB-231 breast; -12.6% (active) in the assay with RXF 393 renal; 19.9% with SF-268 CNS. Also, the growth in the assay with SF-295 CNS was -61.9% (active); in the assay with SF-539 CNS, -36.2% (active); in the assay with UACC-257 melanoma it was -12% (active); in the assay with M14 melanoma, -18.6% (active); with HT29 colon it was 1.64% (active); with SNB-75 CNS it was -20% (active). Moreover, the growth was 26.6% in the assay on SNB-19 CNS; 1.25% (active) in the assay on U251 CNS; 13.9% with PC-3 prostate; -98% (active) with SK-MEL-5 melanoma; -28% (active) in the assay on UACC-62 melanoma; -65.8% (active) in the assay on LOX IMVI melanoma. The growth in the assay on SK-MEL-28 melanoma is -14% (active).
For the compound `COc1cc2c(cc1OCCCN1CCN(CCCOc3cc4c(cc3OC)C(=O)N3C[C@H](F)C[C@H]3C=N4)CC1)N=C[C@@H]1C[C@@H](F)CN1C2=O`, the growth with DU-145 prostate is -19.9% (active); in the assay on K-562 leukemia it was 2.13% (active); with MALME-3M melanoma, -75.7% (active); with MDA-MB-231 breast, 18.8%; in the assay with RXF 393 renal, -52.1% (active); in the assay on SF-268 CNS, 9.5% (active). Also, the growth in the assay with SF-295 CNS was 13.8%; in the assay on SF-539 CNS it was -68.4% (active); in the assay with UACC-257 melanoma it was 20.8%; with M14 melanoma, -7.96% (active); in the assay on HT29 colon, 0.625% (active); with SNB-75 CNS it was -72.3% (active). Moreover, the growth with SNB-19 CNS was 18.1%; with U251 CNS it was 8.39% (active); with PC-3 prostate, 12.7%; in the assay on SK-MEL-5 melanoma, -44.7% (active); with UACC-62 melanoma, -59.7% (active); in the assay on LOX IMVI melanoma it was 5.06% (active). Also, the growth with SK-MEL-28 melanoma is -50.8% (active).
Take `CO[C@H]1CC[C@@]2(C)C(=CC[C@H]3[C@@H]4C[C@H](O)C[C@@]4(C)CC[C@@H]32)C1`: the growth in the assay with DU-145 prostate was 42.1%; in the assay on K-562 leukemia it was 20.7%; with MALME-3M melanoma, 52.1%; in the assay on MDA-MB-231 breast it was 56.2%; in the assay with RXF 393 renal it was 58.5%; in the assay on SF-268 CNS it was 49.2%. In addition, the growth is 40.8% in the assay on SF-295 CNS; 38% in the assay with SF-539 CNS; 65.2% in the assay with UACC-257 melanoma; 36.6% in the assay on M14 melanoma; 69% in the assay on HT29 colon; 32.8% with SNB-75 CNS. The growth is 55.3% in the assay on SNB-19 CNS; 38.6% with U251 CNS; 68.3% with PC-3 prostate; 30.9% with SK-MEL-5 melanoma; 42.6% with UACC-62 melanoma; 48.7% with LOX IMVI melanoma. Moreover, the growth in the assay with SK-MEL-28 melanoma was 68.5%.
For the compound `CN(C)CCCNc1nc(-c2cccc(C(Cl)(Cl)Cl)c2)nc(C(Cl)(Cl)Cl)n1`, the growth in the assay on DU-145 prostate was 112%; in the assay on K-562 leukemia it was 88.2%; with MALME-3M melanoma, 88.9%; in the assay with MDA-MB-231 breast, 95.8%; in the assay with RXF 393 renal, 109%; in the assay on SF-268 CNS, 106%. Also, the growth in the assay with SF-295 CNS is 94.1%; in the assay on SF-539 CNS, 110%; in the assay on UACC-257 melanoma it was 119%; in the assay with M14 melanoma, 102%; with HT29 colon it was 94.9%; with SNB-75 CNS it was 83.1%. Besides, the growth is 102% in the assay on SNB-19 CNS; 105% in the assay with U251 CNS; 98.4% in the assay with PC-3 prostate; 103% in the assay with SK-MEL-5 melanoma; 99.6% in the assay with UACC-62 melanoma; 87.7% in the assay with LOX IMVI melanoma. In addition, the growth in the assay on SK-MEL-28 melanoma is 103%.
For `O=c1[nH]c(CN2CCN(c3cccc(Cl)c3)CC2)nc2cc(Cl)ccc12`, the growth was 101% with DU-145 prostate; 97.9% in the assay on K-562 leukemia; 108% in the assay on MALME-3M melanoma; 104% in the assay with MDA-MB-231 breast; 90.3% in the assay on RXF 393 renal; 99.3% with SF-268 CNS. Also, the growth was 100% with SF-295 CNS; 94.2% with SF-539 CNS; 59.9% in the assay on UACC-257 melanoma; 89.1% in the assay with M14 melanoma; 106% with HT29 colon; 80.5% with SNB-75 CNS. Besides, the growth in the assay with SNB-19 CNS is 91.3%; in the assay on U251 CNS, 94.6%; with PC-3 prostate, 90.6%; in the assay with SK-MEL-5 melanoma it was 99.4%; with UACC-62 melanoma, 93.8%; in the assay with LOX IMVI melanoma it was 92.5%. Moreover, the growth with SK-MEL-28 melanoma was 102%.
Take `CCCCCCCCN(CCCCCCCC)CC(O)c1ccc(Cl)c(C)c1Cl` (stereo not drawn): the growth is 105% in the assay on DU-145 prostate; 67.9% with K-562 leukemia; 102% in the assay with MALME-3M melanoma; 59.1% in the assay on MDA-MB-231 breast; 87.6% with RXF 393 renal; 91.9% in the assay on SF-268 CNS. The growth was 59.6% in the assay with SF-295 CNS; 94.3% in the assay on SF-539 CNS; 89.4% in the assay on UACC-257 melanoma; 85.2% in the assay on M14 melanoma; 42.2% in the assay on HT29 colon; 86.8% in the assay with SNB-75 CNS. Besides, the growth with SNB-19 CNS was 93.2%; with U251 CNS it was 91.3%; in the assay on PC-3 prostate, 72.9%; in the assay with SK-MEL-5 melanoma, 101%; with UACC-62 melanoma, 89.2%; in the assay on LOX IMVI melanoma it was 53.5%. Moreover, the growth in the assay on SK-MEL-28 melanoma is 106%.
Consider `COc1cc(-c2cc(-c3ccc(Nc4ncnc5cc(Cl)ccc45)cc3)nc(N3CCCCC3)n2)cc(OC)c1OC`, for which the growth with DU-145 prostate is 102%; with K-562 leukemia, 92.3%; with MALME-3M melanoma it was 95.1%; with MDA-MB-231 breast, 92%; in the assay with RXF 393 renal, 106%; with SF-268 CNS, 88.4%. The growth in the assay on SF-295 CNS is 104%; with SF-539 CNS, 93.6%; in the assay on UACC-257 melanoma it was 111%; in the assay on M14 melanoma, 106%; in the assay on HT29 colon, 87.7%; with SNB-75 CNS it was 108%. Moreover, the growth in the assay on SNB-19 CNS was 100%; with U251 CNS it was 98.9%; in the assay on PC-3 prostate, 88.1%; in the assay on SK-MEL-5 melanoma it was 97.7%; in the assay on UACC-62 melanoma, 95.5%; in the assay with LOX IMVI melanoma, 97.3%. Also, the growth in the assay with SK-MEL-28 melanoma was 108%.
